The supplement of paper PMC10849652
About 7,900 targets were measured; listed, in parts, are those with a hit and a random draw of the rest. About 0.6% of all pairs of compound and target were hits.

How the values were obtained:
Test in all cases: log2 fold change, soluble protein after heating vs DMSO (PISA); higher = thermal stabilisation; K562 cells, 10 uM, 30 min; active = over 0.2 and 3.5 SD of the protein, either way, in both replicates (recomputed)
[1] = compound: CS(=O)(=O)c1ccc(-c2cnc(N)c(C(=O)Nc3ccccc3)n2)cc1
How it was run: (§1)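 For each measurement, 10 μM compound was applied for 30 min to K562 cells at 2×10^6 cells/mL. Aliquots were heated for 3 min across 48°C-58°C, pooled, and extracted in PBS with 0.5% NP-40 at 4°C; the supernatant after 21,000xg for 90 min was soluble protein. This was quantified by TMTpro 16plex LC-MS/MS with channel sums equalised, and thermal stability was reported relative to control samples from duplicates, on a log2 fold-change scale.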

crizotinib = compound: C[C@@H](Oc1cc(-c2cnn(C3CCNCC3)c2)cnc1N)c1c(Cl)ccc(F)c1Cl [crizotinib]
How it was run: as §1

[2] = compound: C[C@@H]1COCCN1C2=NC(=NC(=C2)C3(CC3)S(=O)(=O)C)C4=C5C=CNC5=CC=C4
How it was run: as §1

[3] = compound: C[C@H](C1=CC=C(C=C1)C(=O)NC2=C3C=CNC3=NC=C2)N
How it was run: as §1

duvelisib = compound: C[C@H](Nc1ncnc2nc[nH]c12)c1cc2cccc(Cl)c2c(=O)n1-c1ccccc1 [duvelisib]
How it was run: as §1

gandotinib = compound: Cc1cc(Nc2cc(CN3CCOCC3)c3nc(C)c(Cc4ccc(Cl)cc4F)n3n2)n[nH]1 [gandotinib]
How it was run: as §1

tozasertib = compound: Cc1cc(Nc2cc(N3CCN(C)CC3)nc(Sc3ccc(NC(=O)C4CC4)cc3)n2)n[nH]1 [tozasertib]
How it was run: as §1

[4] = compound: Cc1cc(SCc2sc(-c3ccc(C(F)(F)F)cc3)nc2C)ccc1OCC(=O)O
How it was run: as §1

doramapimod = compound: Cc1ccc(-n2nc(C(C)(C)C)cc2NC(=O)Nc2ccc(OCCN3CCOCC3)c3ccccc23)cc1 [doramapimod]
How it was run: as §1

ispinesib = compound: Cc1ccc(C(=O)N(CCCN)[C@@H](c2nc3cc(Cl)ccc3c(=O)n2Cc2ccccc2)C(C)C)cc1 [ispinesib]
How it was run: as §1

bafetinib = compound: Cc1ccc(NC(=O)c2ccc(CN3CC[C@H](N(C)C)C3)c(C(F)(F)F)c2)cc1Nc1nccc(-c2cncnc2)n1 [bafetinib]
How it was run: as §1

[5] = compound: Cc1cccc(CC(=O)N2CCc3c2ccc(-c2cn(C)c4ncnc(N)c24)c3F)n1
How it was run: as §1

nilotinib = compound: Cc1cn(-c2cc(NC(=O)c3ccc(C)c(Nc4nccc(-c5cccnc5)n4)c3)cc(C(F)(F)F)c2)cn1 [nilotinib]
How it was run: as §1

[6] = compound: Cc1nc(Nc2n[nH]c3c2CN(C(=O)N[C@H](CN(C)C)c2ccccc2)C3(C)C)c2sccc2n1
How it was run: as §1

dasatinib = compound: Cc1nc(Nc2ncc(C(=O)Nc3c(C)cccc3Cl)s2)cc(N2CCN(CCO)CC2)n1 [dasatinib]
How it was run: as §1

[7] = compound: Cc1ncc(-c2ccnc(Nc3ccc(S(C)(=O)=O)cc3)n2)n1C(C)C
How it was run: as §1

[8] = compound: Cn1cc(-c2ccc3c(c2)CCN3C(=O)Cc2cccc(C(F)(F)F)c2)c2c(N)ncnc21
How it was run: as §1

[9] = compound: Cn1cc(-c2ccc3nnc(C(F)(F)c4ccc5ncccc5c4)n3n2)cn1
How it was run: as §1

tipifarnib = compound: Cn1cncc1[C@@](N)(c1ccc(Cl)cc1)c1ccc2c(c1)c(-c1cccc(Cl)c1)cc(=O)n2C [tipifarnib]
How it was run: as §1

mubritinib = compound: FC(F)(F)c1ccc(/C=C/c2nc(COc3ccc(CCCCn4ccnn4)cc3)co2)cc1 [mubritinib]
How it was run: as §1

Measured: log2 fold change

PDCD2L (UniProt Q9BRP1)
inactive: [1] -0.059 | crizotinib -0.048 | [2] -0.083 | [3] 0.068 | duvelisib 0.053 | gandotinib 0.225 | tozasertib -0.007 | [4] 0.097 | doramapimod -0.058 | ispinesib 0.062 | bafetinib 0.026 | [5] 0.077 | nilotinib -0.137 | [6] 0.035 | dasatinib -0.122 | [7] -0.062 | [8] -0.022 | [9] 0.015 | tipifarnib -0.13 | mubritinib 0.018

PIR (UniProt O00625)
UniProt O00625, sequence (O00625 whole entry, looked up): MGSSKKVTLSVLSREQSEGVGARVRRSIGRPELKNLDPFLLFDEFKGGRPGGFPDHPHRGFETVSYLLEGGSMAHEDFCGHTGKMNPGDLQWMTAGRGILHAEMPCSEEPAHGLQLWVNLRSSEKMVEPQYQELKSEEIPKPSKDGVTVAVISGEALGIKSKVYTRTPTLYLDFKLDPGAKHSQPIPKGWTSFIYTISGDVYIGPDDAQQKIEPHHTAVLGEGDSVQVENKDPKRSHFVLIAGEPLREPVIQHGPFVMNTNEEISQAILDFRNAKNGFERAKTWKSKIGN
inactive: [1] 0.004 | crizotinib 0.042 | [2] 0.019 | [3] -0.085 | duvelisib 0.013 | gandotinib 0.048 | tozasertib 0.027 | [4] 0.057 | doramapimod 0.095 | ispinesib 0.045 | bafetinib -0.073 | [5] 0.001 | nilotinib 0.009 | [6] -0.006 | dasatinib -0.044 | [7] -0.014 | [8] -0.003 | [9] 0.028 | tipifarnib -0.069 | mubritinib 0.11

PRKAG1 isoform 3 (UniProt P54619)
inactive: [1] -0.01 | crizotinib -0.114 | [2] 0.006 | [3] -0.023 | duvelisib 0.035 | gandotinib -0.249 | tozasertib -0.032 | [4] 0.004 | doramapimod -0.003 | ispinesib -0.018 | bafetinib -0.098 | [5] 0.001 | nilotinib -0.079 | [6] -0.189 | dasatinib -0.056 | [7] -0.01 | [8] 0.001 | [9] 0.022 | tipifarnib 0.007 | mubritinib -0.052

PMM2 (UniProt O15305)
UniProt O15305, sequence (O15305 whole entry, looked up): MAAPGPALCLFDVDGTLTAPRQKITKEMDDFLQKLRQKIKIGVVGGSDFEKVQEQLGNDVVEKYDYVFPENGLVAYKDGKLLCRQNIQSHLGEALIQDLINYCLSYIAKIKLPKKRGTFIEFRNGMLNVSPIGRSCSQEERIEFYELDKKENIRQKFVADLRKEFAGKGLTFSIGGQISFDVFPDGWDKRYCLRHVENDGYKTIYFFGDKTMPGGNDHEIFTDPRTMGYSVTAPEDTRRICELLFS
active: nilotinib -0.291
inactive: [1] 0.006 | crizotinib 0.08 | [2] 0.013 | [3] 0.012 | duvelisib 0.056 | gandotinib -0.045 | tozasertib -0.017 | [4] -0.031 | doramapimod -0.015 | ispinesib 0.009 | bafetinib -0.098 | [5] 0.003 | [6] -0.054 | dasatinib -0.018 | [7] -0.015 | [8] 0.035 | [9] 0.013 | tipifarnib 0.018 | mubritinib 0.028

PPP1R14A (UniProt Q96A00)
UniProt Q96A00, sequence (Q96A00 whole entry, looked up): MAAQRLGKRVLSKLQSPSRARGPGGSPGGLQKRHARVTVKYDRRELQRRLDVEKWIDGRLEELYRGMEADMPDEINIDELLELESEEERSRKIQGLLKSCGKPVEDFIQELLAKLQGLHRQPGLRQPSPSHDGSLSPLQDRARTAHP
inactive: [1] 0.078 | crizotinib 0.011 | [2] 0.005 | [3] 0.003 | duvelisib 0.06 | gandotinib 0.106 | tozasertib -0.017 | [4] -0.049 | doramapimod -0.086 | ispinesib 0.319 | bafetinib -0.058 | [5] 0.026 | nilotinib -0.01 | [6] 0.013 | dasatinib 0.019 | [7] 0.026 | [8] 0.076 | [9] -0.055 | tipifarnib 0 | mubritinib 0.033

PSMC2 (UniProt P35998)
UniProt P35998, sequence (P35998 whole entry, looked up): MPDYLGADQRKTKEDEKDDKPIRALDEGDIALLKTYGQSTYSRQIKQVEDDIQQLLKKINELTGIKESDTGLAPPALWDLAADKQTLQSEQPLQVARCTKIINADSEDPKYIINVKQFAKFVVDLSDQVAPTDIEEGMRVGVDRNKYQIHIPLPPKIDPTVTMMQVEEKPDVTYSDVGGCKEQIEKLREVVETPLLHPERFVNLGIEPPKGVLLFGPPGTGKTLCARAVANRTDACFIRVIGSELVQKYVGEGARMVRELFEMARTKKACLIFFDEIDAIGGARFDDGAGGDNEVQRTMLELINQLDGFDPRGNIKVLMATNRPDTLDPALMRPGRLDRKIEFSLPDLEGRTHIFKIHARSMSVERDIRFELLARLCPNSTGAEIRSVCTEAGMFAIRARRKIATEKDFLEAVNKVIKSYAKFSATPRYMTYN
inactive: [1] 0.011 | crizotinib 0.003 | [2] -0.087 | [3] 0.079 | duvelisib -0.061 | gandotinib 0.027 | tozasertib 0.031 | [4] 0.014 | doramapimod 0.005 | ispinesib 0.016 | bafetinib 0.081 | [5] 0.029 | nilotinib -0.019 | [6] 0.044 | dasatinib 0.034 | [7] -0.018 | [8] -0.126 | [9] -0.013 | tipifarnib 0.113 | mubritinib -0.031

PRKCD (UniProt Q05655)
UniProt Q05655, sequence (Q05655 whole entry, looked up): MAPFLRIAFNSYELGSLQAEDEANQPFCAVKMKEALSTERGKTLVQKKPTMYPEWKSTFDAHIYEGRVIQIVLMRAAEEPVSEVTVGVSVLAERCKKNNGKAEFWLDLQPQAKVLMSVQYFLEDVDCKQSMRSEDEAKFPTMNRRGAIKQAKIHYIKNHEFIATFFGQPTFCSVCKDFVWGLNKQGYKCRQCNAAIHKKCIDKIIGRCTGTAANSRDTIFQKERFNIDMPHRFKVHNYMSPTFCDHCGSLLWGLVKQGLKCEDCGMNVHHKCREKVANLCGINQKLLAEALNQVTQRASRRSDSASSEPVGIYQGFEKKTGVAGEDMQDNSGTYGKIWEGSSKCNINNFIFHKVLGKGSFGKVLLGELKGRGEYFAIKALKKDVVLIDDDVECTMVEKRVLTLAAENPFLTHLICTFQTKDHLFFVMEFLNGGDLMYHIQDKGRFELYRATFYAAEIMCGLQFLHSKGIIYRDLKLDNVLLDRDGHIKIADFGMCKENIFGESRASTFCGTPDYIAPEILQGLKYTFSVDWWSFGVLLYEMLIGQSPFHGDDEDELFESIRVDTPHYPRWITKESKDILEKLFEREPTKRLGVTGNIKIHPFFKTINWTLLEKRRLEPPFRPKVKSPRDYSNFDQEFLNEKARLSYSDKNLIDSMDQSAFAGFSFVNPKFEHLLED
inactive: [1] 0.05 | crizotinib -0.008 | [2] 0.053 | [3] -0.215 | duvelisib 0.009 | gandotinib -0.056 | tozasertib -0.006 | [4] 0.007 | doramapimod 0.005 | ispinesib -0.007 | bafetinib -0.028 | [5] -0.007 | nilotinib 0.033 | dasatinib -0.049 | [7] -0.021 | [8] 0.027 | [9] 0.102 | tipifarnib 0.008 | mubritinib 0.08
active: [6] -0.261

PRKAB1 (UniProt Q9Y478)
UniProt Q9Y478, sequence (Q9Y478 whole entry, looked up): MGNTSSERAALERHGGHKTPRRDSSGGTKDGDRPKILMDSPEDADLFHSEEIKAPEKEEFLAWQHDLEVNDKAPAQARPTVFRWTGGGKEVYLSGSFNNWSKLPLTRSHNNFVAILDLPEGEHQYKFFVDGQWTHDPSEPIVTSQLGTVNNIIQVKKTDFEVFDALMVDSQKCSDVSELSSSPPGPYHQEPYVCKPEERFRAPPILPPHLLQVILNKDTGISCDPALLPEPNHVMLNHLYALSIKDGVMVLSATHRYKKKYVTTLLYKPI
active: crizotinib -0.252
inactive: [1] 0.013 | [2] 0.029 | [3] -0.063 | duvelisib 0.01 | gandotinib -0.057 | tozasertib -0.013 | [4] 0.069 | doramapimod 0.013 | ispinesib -0.013 | bafetinib -0.154 | [5] 0.006 | nilotinib -0.119 | [6] -0.162 | dasatinib -0.037 | [7] -0.007 | [8] 0.04 | [9] -0.026 | tipifarnib 0.008 | mubritinib -0.104

PDSS2 (UniProt Q86YH6)
UniProt Q86YH6, sequence (Q86YH6 whole entry, looked up): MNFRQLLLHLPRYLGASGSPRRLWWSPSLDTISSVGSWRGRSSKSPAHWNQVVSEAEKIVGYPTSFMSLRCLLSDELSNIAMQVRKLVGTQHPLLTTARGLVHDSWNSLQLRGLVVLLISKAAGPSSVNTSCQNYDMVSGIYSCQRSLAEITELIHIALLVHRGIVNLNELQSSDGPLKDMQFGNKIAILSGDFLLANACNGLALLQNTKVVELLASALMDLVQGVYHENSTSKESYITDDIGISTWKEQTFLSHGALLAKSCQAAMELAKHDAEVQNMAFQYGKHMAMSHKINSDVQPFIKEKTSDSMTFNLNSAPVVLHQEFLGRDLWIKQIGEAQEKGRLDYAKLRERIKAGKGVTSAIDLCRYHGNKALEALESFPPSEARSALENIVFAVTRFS
inactive: [1] -0.034 | crizotinib 0.078 | [2] 0.075 | [3] -0.058 | duvelisib -0.083 | gandotinib 0.098 | tozasertib -0.118 | [4] 0.149 | doramapimod 0.049 | ispinesib -0.031 | bafetinib 0.077 | [5] 0.048 | nilotinib 0.029 | [6] 0.163 | dasatinib 0.06 | [7] -0.154 | [8] 0.052 | [9] 0.02 | tipifarnib -0.095

PLIN2 (UniProt Q99541)
UniProt Q99541, sequence (Q99541 whole entry, looked up): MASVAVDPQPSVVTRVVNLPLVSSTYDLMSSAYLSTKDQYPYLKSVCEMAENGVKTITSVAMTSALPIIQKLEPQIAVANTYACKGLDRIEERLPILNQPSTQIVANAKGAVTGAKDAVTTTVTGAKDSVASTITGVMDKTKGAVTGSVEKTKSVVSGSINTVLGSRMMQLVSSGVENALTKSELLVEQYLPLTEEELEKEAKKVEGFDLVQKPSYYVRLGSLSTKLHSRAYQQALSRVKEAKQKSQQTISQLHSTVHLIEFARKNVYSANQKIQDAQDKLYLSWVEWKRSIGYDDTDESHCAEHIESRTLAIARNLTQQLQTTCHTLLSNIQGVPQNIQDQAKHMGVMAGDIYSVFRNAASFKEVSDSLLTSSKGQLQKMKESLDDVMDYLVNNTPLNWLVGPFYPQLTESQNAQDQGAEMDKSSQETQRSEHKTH
inactive: [1] -0.103 | [2] 0.054 | [3] 0.03 | duvelisib 0.098 | gandotinib -0.31 | tozasertib -0.086 | [4] 0.031 | doramapimod -0.092 | bafetinib -0.326 | [5] 0.037 | nilotinib 0.184 | [6] 0.03 | dasatinib -0.219 | [7] 0.04 | [8] -0.016 | [9] 0.047 | tipifarnib -0.105 | mubritinib 0.027
active: crizotinib -0.841 | ispinesib -2.6

POMP (UniProt Q9Y244)
UniProt Q9Y244, sequence (Q9Y244 whole entry, looked up): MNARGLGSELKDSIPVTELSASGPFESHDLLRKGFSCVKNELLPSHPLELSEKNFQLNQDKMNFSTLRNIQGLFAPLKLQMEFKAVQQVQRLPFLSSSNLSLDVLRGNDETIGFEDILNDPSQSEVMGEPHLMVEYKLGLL
inactive: [1] -0.086 | crizotinib -0.059 | [2] -0.023 | [3] -0.076 | duvelisib 0.055 | gandotinib 0.027 | tozasertib 0.001 | [4] -0.245 | doramapimod -0.143 | ispinesib 0.108 | bafetinib -0.097 | [5] -0.101 | nilotinib 0.142 | [6] -0.093 | dasatinib 0.006 | [7] -0.092 | [8] 0.079 | [9] 0.156 | tipifarnib 0.116 | mubritinib 0.01

PIP4K2B (UniProt P78356)
UniProt P78356, sequence (P78356 whole entry, looked up): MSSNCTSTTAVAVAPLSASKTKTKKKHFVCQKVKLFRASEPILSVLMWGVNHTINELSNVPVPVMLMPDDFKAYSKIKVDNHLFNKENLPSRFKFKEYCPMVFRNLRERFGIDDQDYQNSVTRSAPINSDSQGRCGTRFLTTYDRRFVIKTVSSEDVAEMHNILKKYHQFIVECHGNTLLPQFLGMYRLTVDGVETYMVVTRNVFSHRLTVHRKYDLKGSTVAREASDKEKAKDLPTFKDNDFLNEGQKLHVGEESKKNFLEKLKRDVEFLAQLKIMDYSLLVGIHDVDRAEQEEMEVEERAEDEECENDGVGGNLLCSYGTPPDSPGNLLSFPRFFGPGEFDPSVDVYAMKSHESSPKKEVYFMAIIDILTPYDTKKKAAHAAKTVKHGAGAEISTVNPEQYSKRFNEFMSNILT
active: [1] 0.63 | [7] 0.538
inactive: crizotinib -0.01 | [2] 0.048 | [3] -0.072 | duvelisib 0.028 | gandotinib -0.031 | tozasertib -0.025 | [4] -0.009 | doramapimod -0.055 | ispinesib -0.007 | bafetinib 0.258 | [5] 0.011 | nilotinib 0.085 | [6] 0.05 | dasatinib 0.139 | [8] 0.055 | [9] 0.172 | tipifarnib -0.03 | mubritinib -0.083

PTRH2 (UniProt Q9Y3E5)
UniProt Q9Y3E5, sequence (Q9Y3E5 whole entry, looked up): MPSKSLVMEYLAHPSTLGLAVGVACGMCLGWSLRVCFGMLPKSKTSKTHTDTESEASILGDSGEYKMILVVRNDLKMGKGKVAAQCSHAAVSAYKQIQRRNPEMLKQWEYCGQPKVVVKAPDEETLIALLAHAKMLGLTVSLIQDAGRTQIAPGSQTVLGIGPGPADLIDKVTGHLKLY
inactive: [1] 0.02 | crizotinib 0.081 | [2] 0.061 | [3] -0.098 | duvelisib 0.051 | gandotinib -0.02 | tozasertib 0.001 | [4] -0.001 | doramapimod -0.074 | ispinesib 0.181 | bafetinib -0.022 | [5] 0.017 | nilotinib 0.039 | [6] -0.011 | dasatinib -0.004 | [7] 0.046 | [8] 0.044 | [9] -0.019 | tipifarnib 0.042 | mubritinib -0.009

PGGHG (UniProt Q32M88)
inactive: [1] 0.019 | crizotinib -0.01 | [2] 0.003 | [3] 0.175 | duvelisib 0.073 | gandotinib -0.039 | tozasertib -0.108 | [4] 0.049 | doramapimod 0.048 | ispinesib 0.05 | bafetinib -0.036 | [5] -0.001 | nilotinib 0.012 | [6] 0.023 | dasatinib 0.009 | [7] -0.078 | [8] -0.152 | [9] 0.058 | tipifarnib -0.077 | mubritinib 0.047

PKM (UniProt P14618)
UniProt P14618, sequence (P14618 whole entry, looked up): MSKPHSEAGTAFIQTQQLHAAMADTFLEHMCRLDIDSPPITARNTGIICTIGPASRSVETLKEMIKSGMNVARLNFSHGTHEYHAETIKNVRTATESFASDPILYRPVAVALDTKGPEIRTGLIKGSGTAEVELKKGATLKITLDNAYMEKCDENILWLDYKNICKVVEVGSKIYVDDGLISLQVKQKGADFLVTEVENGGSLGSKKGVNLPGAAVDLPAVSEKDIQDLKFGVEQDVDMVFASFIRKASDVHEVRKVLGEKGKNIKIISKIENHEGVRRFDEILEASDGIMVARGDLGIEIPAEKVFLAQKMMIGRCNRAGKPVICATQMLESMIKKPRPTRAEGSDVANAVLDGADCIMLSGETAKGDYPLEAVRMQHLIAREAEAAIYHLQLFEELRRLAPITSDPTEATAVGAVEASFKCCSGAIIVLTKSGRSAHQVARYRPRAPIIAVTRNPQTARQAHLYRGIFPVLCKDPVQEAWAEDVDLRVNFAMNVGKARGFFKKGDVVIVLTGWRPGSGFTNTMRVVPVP
inactive: [1] 0.003 | crizotinib 0.021 | [2] 0.013 | [3] -0.044 | duvelisib 0.007 | gandotinib -0.013 | tozasertib -0.026 | [4] -0.029 | doramapimod -0.019 | ispinesib 0.02 | bafetinib -0.023 | [5] -0.012 | nilotinib -0.011 | [6] -0.004 | dasatinib 0.024 | [7] -0.009 | [8] 0.015 | [9] 0.006 | tipifarnib 0.005 | mubritinib 0.035

PISD (UniProt Q9UG56)
UniProt Q9UG56, sequence (Q9UG56 whole entry, looked up): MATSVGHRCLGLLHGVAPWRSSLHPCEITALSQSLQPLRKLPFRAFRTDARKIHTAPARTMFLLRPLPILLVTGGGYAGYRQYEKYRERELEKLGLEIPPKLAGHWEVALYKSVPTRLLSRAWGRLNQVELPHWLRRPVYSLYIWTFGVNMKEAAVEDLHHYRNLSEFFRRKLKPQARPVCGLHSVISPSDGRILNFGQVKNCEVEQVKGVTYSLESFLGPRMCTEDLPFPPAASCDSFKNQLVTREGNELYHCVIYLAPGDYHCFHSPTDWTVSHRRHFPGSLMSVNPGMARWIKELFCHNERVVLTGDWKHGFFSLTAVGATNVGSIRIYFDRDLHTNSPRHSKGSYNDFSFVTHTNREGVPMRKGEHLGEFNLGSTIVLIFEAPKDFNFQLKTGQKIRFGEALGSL
inactive: [1] 0 | crizotinib -0.023 | [2] 0.045 | [3] -0.018 | duvelisib 0.044 | gandotinib -0.004 | tozasertib -0.025 | [4] 0.036 | doramapimod 0.006 | ispinesib 0.02 | bafetinib -0.042 | [5] -0.007 | nilotinib -0.053 | [6] -0.003 | dasatinib -0.029 | [7] 0.105 | [8] -0.068 | [9] -0.02 | tipifarnib -0.005 | mubritinib 0.103
